In PubChem BioAssay (NCI):
Compounds without any hit were thinned out: in the full panel of roughly 79,000, 15% have a hit. Activity calls are given as the source filed them. No stated cut-off is given here; in the data, active means growth inhibition above about 70%; inactive means the rest.

Assays:
[1] = NCI Yeast Anticancer Drug Screen. Data for the rad50 strain (AID 155);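 further: 0% = growth of vehicle-only cultures of the same strain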; conditions: S. cerevisiae rad50 strain growth inhibition; at 50.0 µM; hits give high values
How it was run: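 DNA repair mutant yeast, compound exposure, growth read-out; inhibition is taken relative to vehicle.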

[2] = NCI Yeast Anticancer Drug Screen. Data for the mec2-1 strain (AID 157); conditions: S. cerevisiae mec2-1 strain, at 50.0 µM, hits give high values
How it was run: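 Strain: mec2-1 (DNA repair/cell cycle alteration). Compound exposure, then growth measured; inhibition expressed relative to vehicle.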

[3] = NCI Yeast Anticancer Drug Screen. Data for the sgs1 mgt1 strain (AID 161);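 further: 0% = growth of cultures given vehicle only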; conditions: S. cerevisiae sgs1 mgt1 strain, at 50.0 µM, hits give high values
How it was run: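 Inhibition of yeast growth, normalised to vehicle-treated controls, is reported for a strain bearing genetic alterations in DNA damage repair.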

[4] = NCI Yeast Anticancer Drug Screen. Data for the cln2 rad14 strain (AID 165);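 further: 0% = growth equal to vehicle treated cultures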; conditions: S. cerevisiae cln2 rad14 strain, at 50.0 µM, hits give high values
How it was run: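 Compounds are applied to the cln2 rad14 yeast strain, and growth is then compared with that of vehicle-treated cultures to give inhibition.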

[5] = NCI Yeast Anticancer Drug Screen. Data for the bub3 strain (AID 167); conditions: S. cerevisiae bub3 mutant strain, at 50.0 µM, hits give high values
How it was run: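 In this screen, a yeast mutant lacking normal mitotic checkpoint function is challenged with compound. Relative growth versus vehicle gives the inhibition value.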

[6] = NCI Yeast Anticancer Drug Screen. Data for the mlh1 rad18 strain (AID 175); conditions: S. cerevisiae mlh1 rad18 strain growth inhibition; at 50.0 µM; hits give high values
How it was run: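 Read-out is yeast growth inhibition, calculated against vehicle-only controls. The compound was applied to a strain engineered with DNA damage repair alterations.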

Measured: growth inhibition

Oc1c(CN2CCOCC2)cc(CN2CCOCC2)cc1CN1CCOCC1
inactive: [1] 7.7% | [2] 0.5% | [3] -5.4% | [4] 2.2% | [5] 6.6% | [6] 6.55%

CCCCCCCCN(c1ccc(C(=O)NC(CCC(=O)OCC)C(=O)OCC)cc1)S(=O)(=O)c1ccc(C)cc1 (configuration not stated)
inactive: [1] -14.6% | [2] -4.5% | [3] -18.9% | [4] -24.6% | [5] -3.6% | [6] -12.2%

COc1ccc(C2CCCCCC2OC(=O)c2ccc([N+](=O)[O-])cc2)c(OC)c1OC (configuration not stated)
inactive: [1] 16% | [2] 11.5% | [3] -2.45% | [4] 42.9% | [5] 2.6% | [6] 1.7%

O=c1[nH]cnc2c(C3OC(CO)C(O)C3O)[nH]nc12 (configuration not stated)
inactive: [1] -5.2% | [2] -34.7% | [3] -15.8% | [4] 3.3% | [5] -16.8% | [6] -0.45%

C[N+](C)(C)CCC(=O)CC[N+](C)(C)C
inactive: [1] 16.2% | [2] -2.2% | [3] 0.5% | [4] -24.4% | [5] 32.6% | [6] 40.9%

NC(=O)c1cccc(F)c1
inactive: [1] 13.8% | [2] 5.3% | [3] -10% | [4] 10.2% | [5] 2.1% | [6] 14.9%

CN1CCN(c2c3c(nc4ccccc24)CCCC3)CC1
inactive: [1] -6.45% | [2] 2% | [3] -2.4% | [4] -40.2% | [5] -10.3% | [6] -22%

C=C(C)Cc1cc(C(CC)C(CC)c2ccc(O)c(CC(=C)C)c2)ccc1O (configuration not stated)
inactive: [1] 18.6% | [2] 20.4% | [3] 47.2% | [4] 34.3% | [5] 6.25% | [6] 46%

CCC12C=CCN(CCc3c([nH]c4ccccc34)/C=C\1)C2 (configuration not stated)
inactive: [1] -8.95% | [2] -8.75% | [3] -7.25% | [4] -1.6% | [5] 6.55% | [6] -15.8%

CC(=O)Oc1c(C)cc2c(c1C)C(C)CN2C(C)=O (configuration not stated)
inactive: [1] 3.95% | [2] -33.8% | [3] -24.6% | [4] -18.9% | [5] -22.4% | [6] -10.6%

CC(=S)NC(=O)Nc1cccc2ccccc12
inactive: [1] 19.2% | [2] -8.45% | [3] 2.4% | [4] -50.6% | [5] -10.2% | [6] 10.8%

COc1ccc(Cc2cc(N=NC(N)=O)c(C)cc2O)cc1
inactive: [1] -7.35% | [2] -5.65% | [3] -2.55% | [4] 1.75% | [5] 3.5% | [6] 4.55%

Cc1ccccc1-c1nc(/C=C2\C(=O)C=Cc3ccccc32)c(O)o1
inactive: [1] -17.3% | [2] -4.45% | [3] -1.1% | [4] 23.6% | [5] -2.55% | [6] -1.6%

CC(=O)N=C1N(/C=C2\C(=O)Oc3ccccc3C2=O)C(=O)/C(=C/c2ccccc2Cl)N1C
inactive: [1] -13.2% | [2] -21.9% | [3] -25.7% | [4] 10.2% | [5] -16.9% | [6] -8.35%

CC1(C)OB(O)OC1(C)C
inactive: [1] -10.4% | [2] 12.7% | [3] -35.2% | [4] 14.6% | [5] -0.9% | [6] -9.7%

COC(=O)C#Cc1cccc(OC)c1OC
inactive: [1] 22.1% | [2] 14.9% | [3] 22.9% | [4] -31.2% | [5] 12.3% | [6] 10.2%

CNc1n[nH]c(-c2ccccc2)n1
inactive: [1] 4.85% | [2] -17.5% | [3] 11.8% | [4] 11.9% | [5] 1.15% | [6] 1.8%

Cc1cc(=O)c2cc3ccc4cccc5ccc(c2[nH]1)c3c45
inactive: [1] -12.6% | [2] -8.35% | [3] -10.1% | [4] -24.3% | [5] -6.85% | [6] -5.85%

COc1cccc(C2c3cc4c(cc3OC(N3CCCCC3)C2C)OCO4)c1O (configuration not stated)
inactive: [1] -22.5% | [2] -31.1% | [3] 0.15% | [4] 18.9% | [5] -2.5% | [6] 0.1%

COc1ccc2c(Cc3ccccc3O)cncc2c1O
inactive: [1] 0.9% | [2] 2.25% | [3] -4.75% | [4] -3.5% | [5] -5.9% | [6] 14.8%

Brc1ccccc1N=Nc1ccccc1Br
inactive: [1] -13.6% | [2] 3.95% | [3] 0.6% | [4] -18.6% | [5] -8.5% | [6] -20.5%

Cc1ccc(C)c(NC(=O)C(=O)C(C#N)c2c(Cl)cccc2Cl)c1 (configuration not stated)
inactive: [1] -23.2% | [2] 16.5% | [3] 44.5% | [4] -24.4% | [5] 6.35% | [6] 28.9%

CCC(SC)C(=O)N(C)c1ccccc1 (configuration not stated)
inactive: [1] -8.5% | [2] -15.3% | [3] 1.25% | [4] -10.3% | [5] -13.1% | [6] -3%

CC1(C)O[C@H]2[C@H](O)C[C@](O)(CO)C[C@H]2O1
inactive: [1] 1.3% | [2] 3.85% | [3] -0.65% | [4] -27.6% | [5] -9.25% | [6] 1.25%

N#C/C(=C\c1ccccc1[N+](=O)[O-])C(=O)O
inactive: [1] 36.5% | [2] 0.45% | [3] 23.2% | [4] 16.9% | [5] -19% | [6] 3.7%

CCC(C(O)c1ccccc1)[N+](=O)[O-] (configuration not stated)
inactive: [1] 54.8% | [2] 31.3% | [3] 9.5% | [4] -8.75% | [5] -11.1% | [6] 10.3%

O=C1C2=Cc3ccccc3OC2(O)Oc2cc(O)ccc21 (configuration not stated)
inactive: [1] 10.5% | [2] 11.2% | [3] 0.05% | [4] -4.1% | [5] -2.15% | [6] -36.6%

CC(C)CC1NC(=O)CCC(NC(=O)C(Cc2ccc(O)cc2)NC(=O)OCc2ccccc2)C(=O)NC(Cc2ccccc2)C(=O)NC(Cc2ccccc2)NC1=O (configuration not stated)
inactive: [1] -24.9% | [2] -21.6% | [3] -24% | [4] 8.6% | [5] -7.55% | [6] -18%

CCCCCC(C(O)C#N)C(O)(C(F)(F)F)C(F)(F)F (configuration not stated)
inactive: [3] 58.8%
active: [1] 94.7% | [2] 80.7% | [4] 80.6% | [5] 86.2% | [6] 98%

Cc1cc([N+](=O)[O-])c(NCCOC(=O)c2ccc([N+](=O)[O-])cc2)c([N+](=O)[O-])c1
inactive: [1] -24.1% | [2] -6.55% | [3] -10.9% | [4] -69.2% | [5] 2.8% | [6] -10.7%

CCC(=O)NC(Nc1cccc(F)c1)(C(F)(F)F)C(F)(F)F
inactive: [1] -28.5% | [2] -36.6% | [3] -20.7% | [4] 13.3% | [5] -20.9% | [6] -66.8%

CCOC(=O)C(=CNc1ccc2c(c1)OCO2)C(=O)OCC
inactive: [1] 4.95% | [2] -11.2% | [3] 28.2% | [4] 4.65% | [5] 49.4% | [6] 14.8%

O=c1[nH]c(=O)c2ncn(-c3ccc([N+](=O)[O-])cn3)c2[nH]1
inactive: [1] 20.8% | [2] 7.3% | [3] 9.95% | [4] 5.4% | [5] 8.6% | [6] -27.6%

O=C(O)CC1CCCNC1 (configuration not stated)
inactive: [1] -11.3% | [2] 1.95% | [3] -13.7% | [4] -18.6% | [5] -16% | [6] -16.3%

CCCNC(=O)C1C(=O)C(=O)N(CCC)C1=O (configuration not stated)
inactive: [1] 7.8% | [2] 4.45% | [3] 4.1% | [4] -4.5% | [5] -3.9% | [6] 4.05%

Cc1ccc(N=Nc2c(C)nc(N)nc2C)cc1
inactive: [1] 7.5% | [2] 13.9% | [3] -12.7% | [4] -2.85% | [5] 12.1% | [6] -6.55%

O=C(CSc1nnc(Cc2ccccc2)o1)Nc1ccc(Cl)cc1Cl
inactive: [1] -18.8% | [2] -41% | [3] -41.3% | [4] -10.7% | [5] -10.2% | [6] -14%

CC1COC(C)(C2CC2)O1 (configuration not stated)
inactive: [1] 6.6% | [2] 9.95% | [3] -24.4% | [4] -13.7% | [5] 7.45% | [6] 6.5%

C=C(CCCC(=C)C(N)=O)C(N)=O
inactive: [1] -14.4% | [2] -14.5% | [3] -12.1% | [4] 2.55% | [5] -0.85% | [6] -27.4%

CC1(C)/C(=C\C(=O)O)C2CCC1C2 (configuration not stated)
inactive: [1] 11.4% | [2] 8.3% | [3] 7.5% | [4] -10.8% | [5] -9.1% | [6] 8.75%

COC(=O)CSSCc1ccccc1
inactive: [1] 3.5% | [2] 1.5% | [3] 3.65% | [4] -26.1% | [5] -28.1% | [6] 6.35%

Cc1c(Cl)cccc1NC(=O)Nc1ccc(S(N)(=O)=O)cc1
inactive: [1] 0.7% | [2] 29.4% | [3] 39.4% | [4] 1.4% | [5] 21.8% | [6] 19.1%
